The campaign covered roughly 320,000 compounds. About 8,000 (2.5%) were called active. The entries come from a sample that favours actives as a whole. A number with no mark means an inactive call. Rule as the data show it: active = activation above about 47%; inactive = the rest.

Aryl hydrocarbon receptor (Homo sapiens), sequence (P35869 whole entry, looked up): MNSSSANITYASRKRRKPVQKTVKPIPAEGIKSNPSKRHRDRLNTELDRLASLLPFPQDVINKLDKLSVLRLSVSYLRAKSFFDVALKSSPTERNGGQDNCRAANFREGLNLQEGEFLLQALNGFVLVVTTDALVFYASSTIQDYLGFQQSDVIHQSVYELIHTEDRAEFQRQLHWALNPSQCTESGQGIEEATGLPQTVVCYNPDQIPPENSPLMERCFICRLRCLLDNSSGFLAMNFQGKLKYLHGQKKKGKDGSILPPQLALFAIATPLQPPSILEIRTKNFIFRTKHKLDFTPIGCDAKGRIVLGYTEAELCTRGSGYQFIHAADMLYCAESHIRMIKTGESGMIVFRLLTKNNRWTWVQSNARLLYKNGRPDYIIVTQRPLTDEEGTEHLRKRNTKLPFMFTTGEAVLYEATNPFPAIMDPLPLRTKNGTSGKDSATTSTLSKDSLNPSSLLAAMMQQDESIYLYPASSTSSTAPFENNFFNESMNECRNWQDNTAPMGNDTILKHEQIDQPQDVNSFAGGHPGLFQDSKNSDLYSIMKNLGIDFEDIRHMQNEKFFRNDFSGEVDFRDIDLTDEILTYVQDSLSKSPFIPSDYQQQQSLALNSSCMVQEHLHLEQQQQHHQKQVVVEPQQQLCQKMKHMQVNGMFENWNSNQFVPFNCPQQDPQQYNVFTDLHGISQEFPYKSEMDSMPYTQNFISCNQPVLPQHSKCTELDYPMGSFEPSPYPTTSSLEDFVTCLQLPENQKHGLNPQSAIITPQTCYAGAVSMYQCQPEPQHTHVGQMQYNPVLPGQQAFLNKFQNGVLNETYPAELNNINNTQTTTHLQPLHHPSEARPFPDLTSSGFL

The test concerns the target Aryl hydrocarbon receptor (Homo sapiens) (UniProt P35869). The experiment in a line: AHR activators, primary screen, cell-based, luminescence, luciferase reporter, human (AID 2796).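 Also: 0% = vehicle wells and 100% = reference agonist.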 To be noted: AHR-responsive luciferase reporter cells, at 5 µM, active compounds read high. Background: A reporter such as luciferase makes a cellular process visible.
Consider `Cc1cccc(N=Nc2c(O)[nH]c3ccc(F)cc23)c1`, for which the activation is 93% (active). As for `Clc1ccc(-c2nnc(SCc3nc4ccccc4s3)o2)cc1`, the figure is 18.2%; as for `O=C(Nc1cc2c3c(c1)CC(=O)N3CCC2)c1ccccc1F`, 3.64%. With `O=C(c1ccc2c(c1)OCO2)N1CCOCC1` the figure was 0.36%. In the case of `COc1ccc(Oc2cn[nH]c2-c2ccc(OC)cc2O)cc1`, the activation was 6.87%.

Take `O=C(Cn1nc(CNc2ccc(Cl)cc2)[n+]2c1CCCCC2)c1ccc(Cl)cc1`: the activation was 28.6%. As for `COc1ccc(C(=O)N2CCN(c3ccc(C(C)=O)cc3F)CC2)cc1S(=O)(=O)NC1CC1`, the figure is 2.09%; as for `COCc1nnc(NC(=O)c2ccc3c(c2)OCO3)s1`, 50% (active). `OCCNc1nc(Nc2ccc(Cl)c(Cl)c2)nc2ccccc12`: the activation was 124% (active). As for `CCN(CC(=O)Nc1c(F)cccc1F)C(=O)C1CCC1`, the figure is -0.62%; as for `COc1ccc(N2C(=O)c3ccccc3NC2c2ccc(OC)c(CN3CCOCC3)c2)cc1` (stereo unspecified), 4.09%. As for `CC(=O)N1CSCC1C(=O)O` (stereo unspecified), the figure is 0.15%; as for `COc1ccc2nc(NC(=O)[C@@H]3CCCN3C(=O)c3cccs3)sc2c1`, 23.1%; as for `CCC(C)Sc1nc(C)nc2c1c(=O)n(C)c(=O)n2C` (stereo unspecified), 54% (active). In the case of `COc1ccccc1OCc1nc2ccccc2s1`, the activation is 45.1%. For `Cc1c(C(=O)Nc2cccc(S(=O)(=O)N3CCOCC3)c2)oc2ccccc12`, the activation was 67.5% (active). Regarding `Cc1ccc(C)c(N2CCN(C(=O)CCCn3c(=O)c4cccn4c4cccnc43)CC2)c1`, the activation was 6.45%. With `O=C(O)CCCn1cc(NC(=O)COc2cccc(Cl)c2)cn1` the figure was -1.62%; with `COc1ccc(CCNC(=O)COc2ccc3c(c2)OCO3)cc1`, 10%. As for `Cc1cc(C)c(C#N)c(Nc2cccc(Br)c2)n1`, the figure is 19.3%; as for `CNC(=O)c1ccc2nc(NC(C)=O)sc2c1`, 84.2% (active); as for `Nc1cccc(-c2cc(-c3ccccc3)nc(-c3cccc(N)c3)n2)c1`, 27.6%. As for `CCCn1c(C(O)c2ccc(OCC)cc2)nc2ccccc21` (stereo unspecified), the figure is 0.65%; as for `CCc1ccc(CNC(=O)C2CCN(c3nnc(C)c4c(C)n(-c5ccc(C)cc5)nc34)CC2)cc1`, 1.85%.

Consider `COc1ccccc1NC(=O)c1cc(Cl)nnc1Cl`, for which the activation is 17.1%.

On to `CCc1cccc(C)c1NC(=O)COC(=O)CNC(=O)c1cccs1`, for which the activation is 2.33%.

Consider `Cn1c(=O)c(Sc2ccc(Cl)cc2)c(O)c2ccccc21`, for which the activation is 6.8%.

Turning to `COC(=O)c1sccc1NC(=O)c1ccc(Cl)cc1`, the activation was 37.4%. With `CCNC(=O)N(CC)C[C@H]1N[C@@](CC)(C(=O)OC)[C@H]2C(=O)N(Cc3ccccc3)C(=O)[C@@H]12` the figure was -0.15%; with `CCc1ccc(-c2cc(C(=O)NN3CCN(C)CC3)c3ccccc3n2)cc1`, 30.5%. As for `O=C(NC(=S)Nc1ccc(Br)cc1F)C1CCCCC1`, the figure is -1.21%. With `CCc1ccc2oc(-c3ccc(N)cc3)nc2c1` the figure was 78.3% (active). As for `O=C(NC(C(=O)NCCN1CCOCC1)C12CC3CC(CC(C3)C1)C2)C1CCCCC1` (stereo unspecified), the activation was 2.26%. With `CCNC(=O)c1sccc1-n1cccc1` the figure was 0.75%. As for `O=C(CNC(=O)Cc1ccccc1)NCC(=O)OCC(=O)c1ccccc1Cl`, the figure is 22.1%. Take `COc1ccc(C2=Nc3cc(C)ccc3OC2)cc1`: the activation was 30.2%. With `COc1ccc(OC)c(S(=O)(=O)N2CCCC(C(=O)N3CCC(C(N)=O)CC3)C2)c1` (stereo unspecified) the figure was -1.65%; with `CC(C)[C@H](NC(=O)N1c2ccccc2NC(=O)[C@@H]1C(C)C)C(=O)N[C@H](C(=O)O)c1ccccc1`, 0.48%. As for `COc1ccc2[nH]c(=O)c(CN(CC3CCCO3)C(=O)Nc3ccccc3)cc2c1` (stereo unspecified), the activation was 0.61%. In the case of `O=C(Nc1ccccc1)c1ccc2nsnc2c1`, the activation was 60.2% (active).

Consider `Cc1nc(-c2ccc(Cl)cc2)sc1C(=O)NN`, for which the activation is 10.3%. With `O=C(NCCc1ccc(Cl)cc1Cl)c1cc([N+](=O)[O-])c[nH]c1=O` the figure was 6.38%. As for `Cc1cc(NC(=O)/C=C/C(=O)N(c2ccccc2C)C(C(=O)NC2CCCC2)c2ccc(F)cc2)no1` (stereo unspecified), the figure is 6.2%; as for `CC(C)CNC(=O)C(=O)Nc1ccc(N(C)C)cc1`, 48% (active). As for `Cc1ccc(NC(=O)CSc2cccc3cccnc23)c(C)c1`, the figure is 10.7%. `COc1ccc(Cl)cc1C(=O)Nc1ccc(N(C)C(C)=O)cc1`: the activation is 81.3% (active). In the case of `C=CCn1c(CCNC(=O)c2cccs2)n[nH]c1=S`, the activation is -2.49%. With `COc1cccc(NC(=O)Nc2nnc(N3CCCCC3C)s2)c1` (stereo unspecified) the figure was 62.3% (active).

Consider `COc1ccccc1/C=N/Nc1nc(C)c(C(C)=O)s1`, for which the activation was 33.6%. For `CCc1cc(C(=O)OC)c(NC(=O)CC2Sc3ccc(C(F)(F)F)cc3NC2=O)s1` (stereo unspecified), the activation is -1.22%. With `COc1ccccc1CCNS(=O)(=O)c1cc2c3c(c1)C(C)C(=O)N3CCC2` (stereo unspecified) the figure was 4.39%; with `Cc1cc(=O)oc2c(C(=O)c3ccccc3)c(OCC(N)=O)ccc12`, 3.98%; with `CCOC(=O)c1ccc(NC(=O)C2CC(=O)N(c3ccc4c(c3)OCCO4)C2)cc1` (stereo unspecified), -1.04%. As for `Fc1ccccc1-c1cc2cc3c(cc2cn1)OCO3`, the figure is 77.2% (active); as for `COc1ccc(C(=O)Nc2ccccc2C(=O)N/N=C/c2ccc(O)c(OC)c2)cc1`, 8.36%. With `O=C1c2ccccc2C(=O)C1c1ccccc1F` the figure was 1.57%; with `COc1cc(C(=O)NCc2nnc(SCC(=O)Nc3nc4ccc(C)cc4s3)o2)cc(OC)c1OC`, -5.66%; with `CCc1ccccc1N(CC(=O)NCC1CCCO1)C(=O)CCC(=O)Nc1nccs1` (stereo unspecified), -2.18%. Regarding `CCn1c(=O)c(C(=O)NCc2ccc3c(c2)OCO3)c(O)c2ccccc21`, the activation was 1.55%. With `Cc1ccc(-c2nc(-c3ccncc3)no2)c(C)c1` the figure was 3.29%. With `COc1ccccc1C(=O)COC(=O)COc1ccc(C#N)cc1` the figure was -0.13%.

(Values after PubChem BioAssay AID2796 (The Scripps Research Institute Molecular Screening Center, 2010).)
